Experimental data: the supplement of paper PMC6555819

Assays:
Test in all cases: PBM binding z-score (relative to random genomic background probes); higher = stronger binding; sequences stand for … in GC…GCGATTGACAGCGTAGAATGAAGG
[1] = test system: FXR:RXRa (NR concentration 270 nM, RXRa partner concentration 90 nM)
In short: (§1)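 Antibodies against each partner of ligand-free nuclear receptor dimers (one per run) detected binding on custom Agilent 4×180K protein-binding microarrays after 1 h incubation. The double-stranded probes had 34-nt variable regions carrying direct-repeat seeds, single-nucleotide variants, half-site ablations and random human genomic background sequences. Binding z-scores, from regression-normalized fluorescence, use the random background probes as reference.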

[2] = test system: LXRa:RXRa (NR concentration 270 nM, RXRa partner concentration 90 nM)
In short: as §1

[3] = test system: LXRa homodimer (NR concentration 270 nM)
In short: as §1

[4] = test system: LXRb:RXRa (NR concentration 270 nM, RXRa partner concentration 90 nM)
In short: as §1

[5] = test system: LXRb homodimer (NR concentration 270 nM)
In short: as §1

[6] = test system: PPARa:RXRa (NR concentration 270 nM, RXRa partner concentration 90 nM)
In short: as §1

[7] = test system: PPARg:RXRa (NR concentration 180 nM, RXRa partner concentration 90 nM)
In short: as §1

[8] = test system: PPARg:RXRa 270nM:90nM, anti-RXR (NR concentration 270 nM, RXRa partner concentration 90 nM)
In short: as §1

[9] = test system: PPARg:RXRa 30nM:10nM, anti-RXR (NR concentration 30 nM, RXRa partner concentration 10 nM)
In short: as §1

[10] = test system: PPARg:RXRa 90nM:30nM, anti-RXR (NR concentration 90 nM, RXRa partner concentration 30 nM)
In short: as §1

Sequence | PBM binding z-score [1] | PBM binding z-score [2] | PBM binding z-score [3] | PBM binding z-score [4] | PBM binding z-score [5] | PBM binding z-score [6] | PBM binding z-score [7] | PBM binding z-score [8] | PBM binding z-score [9] | PBM binding z-score [10]
GGAACGAGGGCATGTTGATAGCAGAGTTTGATGG | 0.438 | -0.0957 | 0.0371 | 0.12 | -0.293 | 0.843 | 0.848 | 0.668 | 0.0112 | -0.104
TCTTGTAAATCAACAGGAGGTTAAGAAAGATCGA | 0.826 | 1.32 | 0.389 | 1.1 | 0.0438 | 1.36 | 0.285 | 2.05 | 3.57 | 2.79
ATCTCTAGGTAACCAAGTTAAGTGAATGCCGAAC | 0.211 | 0.255 | 0.398 | 0.412 | 0.551 | 0.58 | 0.376 | 0.507 | 0.346 | 0.476
GGAACGAGGGCAAGTTGCTAGCAGAGTTTGATGG | 0.687 | 0.359 | -0.44 | 0.0629 | -0.392 | 1.48 | 0.841 | 1.04 | -0.453 | 0.0808
AGTCATAGTTCAGGACGAGGTAACGTAAAGCACG | 1.09 | 1.13 | -0.0495 | 0.662 | 0.0216 | 1.54 | 1.53 | 1.53 | 0.782 | 0.867
TGTCGGAGGACACGAAAGGTCAGAGCTCGACATC | 3.25 | 3.96 | 2.69 | 3.16 | 0.015 | 3.69 | 1.62 | 2.54 | 0.799 | 1.53
TCTATTAGTTGAAAGGCAACCGACGAGTCCGTTT | 0.518 | 0.929 | 0.254 | 0.901 | 0.728 | 1.12 | 0.475 | 2.96 | 4.06 | 3.42
ACAATGAGGTTACCAAAGATCAGGGAAACGCTTG | 1.97 | 6.4 | 0.286 | 3.25 | 0.572 | 3.26 | 2.36 | 2.11 | 0.698 | 1.61
CGTTCAAGGTCAGAGAGGTCAGTGAATGCCGAGT | 6.69 | 5.26 | 3.71 | 4.58 | 0.61 | 5.27 | 4.38 | 4.69 | 1.58 | 3.31
ATATGTAGGTTAAGGGTCATTCCGGTTGGTTCGC | 5.44 | 4.91 | 3.25 | 4.19 | 1.33 | 6.67 | 11.4 | 9.69 | 10.2 | 11.1
CCGAGTAGGTTATGGGGGATTCAGGCAACGGTGA | 1.01 | 1.49 | 0.84 | 3.36 | 6.87 | 2.55 | 2.34 | 4.36 | 1.98 | 3.77
TTACCAAGGAGAAGGTCGTTGATCCCTCTGTAGA | 1.21 | 1.19 | -0.0479 | 0.995 | -0.829 | 1.18 | 0.529 | 2.23 | 1.24 | 1.77
AGAATGAGGTTAAGATCGGGGAAACAGAATACAT | 2.13 | 4.69 | -0.244 | 2.3 | 0.08 | 3.65 | 2.06 | 2.53 | 0.954 | 1.75
CCGACTGGGGCAAAGGTTACCAGACTCAGTACGA | 1.56 | 1.7 | -0.36 | 1.99 | -1.21 | 5.91 | 10.5 | 8.66 | 8.75 | 9.25
AGATTGAGGTTATACGTAGATCAGGGAAGAAAGT | 1.82 | 1.79 | 0.26 | 1.37 | 0.202 | 2.91 | 1.21 | 1.56 | 0.644 | 1.05
CGTCCAAGGTCAAGGTCAGTGGAAGAGACTCGAA | 7.57 | 5.46 | 1.22 | 4.68 | 0.505 | 5.89 | 6.29 | 6.3 | 2.6 | 5.24
CGTCAAAGTTCAAGGTAACCTAACAGAAAGCAGC | 6.46 | 5.68 | 2.88 | 3.53 | 0.767 | 5.05 | 4.79 | 5.23 | 1.93 | 3.95
TGAATGAGGTTATAAGTTCAGGGAACGTTGCAAA | 2.81 | 2.69 | 0.29 | 1.88 | -0.136 | 3.66 | 2.09 | 3.38 | 1.55 | 2.71
CCTCGGAGTACAGAAGGTCAGAGCTGTCCGCTTT | 1.75 | 3.22 | 1.46 | 1.54 | -0.164 | 2.02 | -0.0233 | 0.921 | -0.606 | 0.4
ACTATTAGTTGAGACGAGGGCAACCGTTAGGTTG | 0.584 | 0.15 | 0.0603 | -0.161 | 0.0285 | 0.115 | 0.198 | -0.206 | -0.415 | -0.374
CAAACTAGGTCACGAAAAGTCAAAGTCGAATGAC | 4.52 | 5.32 | 0.989 | 3.22 | 0.716 | 5.53 | 9.43 | 7.43 | 5.91 | 7.51
TCCGCTAGGTCAACGATGGTCAGCTAATCTGCTA | 2.89 | 2.67 | 0.0246 | 1.54 | -0.303 | 3.09 | 2 | 2.53 | 1.82 | 2.22
GCGACTGGGGCAAAGCAGGTTTCCATAAGGTTGG | -0.319 | -0.518 | -0.852 | -0.284 | -0.53 | 0.542 | 0.609 | 0.674 | -0.401 | 0.205
ATATGTAGGTTAGCTGGGGTCATACAGACTAGGC | 5.27 | 5.79 | 2.45 | 4.74 | 0.852 | 5.2 | 6 | 5.38 | 2.74 | 4.94
